This note sets out measurements from PubChem BioAssay (NCATS).

Several values for one entry are separate records, joined by “and”; a condition that tells them apart may be missing. Identical values can stand only once. Records with an inconclusive call do not appear. Activity calls are given as the source filed them. Unless noted, the call rests on the fitted dose curve; in most records, active means well fitted curve in the direction sought with a large enough effect; inconclusive means small, poorly fitted or top-dose-only effect, or another doubt; inactive means no such curve, though single readings can be large; an effect the other way counts as inactive or inconclusive.

For experiment [1], the target named is DNA dC->dU-editing enzyme APOBEC-3G (Homo sapiens) (UniProt Q9HC16). The experiment in a line: qHTS for inhibitors of Vif-A3G interactions: Validation (AID 588379). Further: 0% is about no effect. In a few lines:
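Yellow fluorescence (Ex 488, Em 500-530) of Vif-coexpressing HeLa A3G-eYFP cells, scanned by Acumen cytometer, reports blocked A3G degradation. Cells plated at 700/well overnight at 37 deg C before compound addition, then a further overnight compound incubation at 37 deg C.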
On the technique in general: Quantitative high-throughput screening tests each substance at several concentrations.

Experiment [2] deals with Estrogen receptor (Homo sapiens) (UniProt P03372). The experiment in a line: qHTS assay for small molecule agonists of estrogen receptor alpha signaling (AID 588514; calls by dose curve; further: nearly all actives have a fitted effect of over 70% in size; further: potency means the concentration at half of the fitted maximal effect;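 on activation: 0% = vehicle only and 100% = reference agonist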). In a few lines:
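Fluorescence from CCF4 cleavage reports ER-alpha-driven beta-lactamase expression in HEK 293 cells treated 18 hrs at 37 C. Data normalized to 17-beta-estradiol (20 nM) and DMSO, fitted to Hill equation.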

Experiment [3] deals with Peroxisome proliferator-activated receptor delta (Homo sapiens) (UniProt Q03181). The experiment in a line: qHTS assay for small molecule agonists of peroxisome proliferator-activated receptor delta signaling (AID 588534; calls by dose curve;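 further: 0% = DMSO basal wells and 100% = positive control agonist at 10 µM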). The method in brief: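 EC50 and efficacy values derive from Hill fits of a concentration series in a beta-lactamase reporter cell assay. Exposure is 18 hrs at 37 C, with CCF4 fluorescence as the readout.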
Chain of Peroxisome proliferator-activated receptor delta (Homo sapiens) (Q03181 whole entry, looked up): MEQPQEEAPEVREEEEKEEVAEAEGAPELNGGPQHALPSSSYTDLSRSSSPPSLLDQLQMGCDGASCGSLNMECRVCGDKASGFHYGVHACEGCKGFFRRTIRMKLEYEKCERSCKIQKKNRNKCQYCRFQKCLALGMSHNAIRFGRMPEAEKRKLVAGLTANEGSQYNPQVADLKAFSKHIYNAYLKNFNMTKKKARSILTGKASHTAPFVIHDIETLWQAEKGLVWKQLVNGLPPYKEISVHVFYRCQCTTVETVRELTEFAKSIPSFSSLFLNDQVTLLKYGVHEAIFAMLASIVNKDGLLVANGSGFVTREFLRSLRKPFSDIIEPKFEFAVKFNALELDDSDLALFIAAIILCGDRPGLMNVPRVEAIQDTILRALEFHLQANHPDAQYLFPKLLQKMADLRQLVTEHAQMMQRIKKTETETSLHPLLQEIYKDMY

The target of experiment [4] is Peroxisome proliferator-activated receptor gamma (Homo sapiens) (UniProt P37231). Put plainly: qHTS assay for small molecule antagonists of peroxisome proliferator-activated receptor gamma signaling (AID 588537; active means well fitted inhibition curve with a large enough effect in the signal ratio, with a control signal flat, not every such curve was filed as active; the % refers to the signal ratio;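 further: reporter cells co-stimulated with 50 nM rosiglitazone agonist during compound treatment; % of control where 0% means no effect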). The method in brief: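 Read-out: CCF4 fluorescence (ex 405, em 460/530 nm) after 2 h at RT. Cells were HEK293 carrying a UAS-bla reporter and treated 16 h at 37 C with compound plus rosiglitazone (50 nM final). Normalized to rosiglitazone and DMSO.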
Chain of Peroxisome proliferator-activated receptor gamma (Homo sapiens) (P37231 whole entry, looked up): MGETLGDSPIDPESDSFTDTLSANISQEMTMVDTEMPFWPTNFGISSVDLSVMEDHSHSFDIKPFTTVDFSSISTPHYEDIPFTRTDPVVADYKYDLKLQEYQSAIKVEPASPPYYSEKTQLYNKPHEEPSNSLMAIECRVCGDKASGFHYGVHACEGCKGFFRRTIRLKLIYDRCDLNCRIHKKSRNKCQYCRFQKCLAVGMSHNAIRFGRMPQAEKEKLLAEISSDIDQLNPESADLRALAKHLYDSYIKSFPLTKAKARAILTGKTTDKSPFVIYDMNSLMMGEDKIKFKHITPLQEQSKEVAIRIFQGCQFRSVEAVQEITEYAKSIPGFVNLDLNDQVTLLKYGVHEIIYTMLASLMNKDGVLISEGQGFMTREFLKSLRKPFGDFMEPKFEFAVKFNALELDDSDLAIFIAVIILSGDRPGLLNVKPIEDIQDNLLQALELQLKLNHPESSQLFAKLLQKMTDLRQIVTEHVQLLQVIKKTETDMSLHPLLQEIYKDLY

Experiment [5] concerns the target Vitamin D3 receptor (Homo sapiens) (UniProt P11473). The experiment in a line: qHTS assay for small molecule agonists of vitamin D receptor signaling (AID 588543; calls by dose curve;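 further: 0% = DMSO basal and 100% = reference agonist control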). The method in brief:
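β-lactamase reporter, VDR-UAS-bla HEK293T, agonist mode. Cells plated 5 h at 37 °C, compound titration 16 h at 37 °C, CCF4 dye 2 h RT, ratio 460/530 nm. Hill fit → EC50, efficacy vs 50 nM 1α,25-(OH)2D3.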

The nature of experiment [6]: qHTS assay for small molecule antagonists of retinoid X receptor alpha signaling (AID 588546).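 Further: cells stimulated with 9-cis-retinoic acid as agonist; on the % scale 0 is the no-effect control and ±100 the full control effect.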 To be noted: HEK293T RXRa-UAS-bla, beta-lactamase ratio, antagonist mode; measured here: W530 green channel, cytotoxicity proxy. In a few lines:
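Beta-lactamase reporter inhibition, read as CCF4 fluorescence ratio (ex 405, em 460/530 nm) after 2 h at RT. HEK293T UAS-bla cells, 2500/well, were stimulated with 9-cis-RA at 500 or 100 nM final alongside test compound for 18 h at 37 C.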

Experiment [7] addresses Thyroid hormone receptor beta (Homo sapiens) (UniProt P10828). Put plainly: qHTS assay for small molecule antagonists of thyroid hormone receptor beta signaling (AID 588547; active means well fitted inhibition curve with a large enough effect in the signal ratio, with a control signal flat, not every such curve was filed as active; the % refers to the signal ratio;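 further: cells stimulated with 0.4 nM T3 agonist during compound exposure; series mostly up to about 77 µM; on the % scale 0 is the no-effect control and ±100 the full control effect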). The note with it: TR-UAS-bla HEK293, beta-lactamase ratio, antagonist mode, 18 h. In a few lines: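 TR-UAS-bla GripTite HEK293 cells in 2% charcoal/dextran FBS medium; compounds 0.59 nM to 92 uM with T3 at 0.4nM final, 18 h at 37 C. Beta-lactamase read by CCF4 fluorescence (460/530 nm); Hill fits gave IC50 and efficacy.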

Experiment [8] is described as follows: qHTS assay for small molecule agonists of the antioxidant response element (ARE) signaling pathway (AID 651741; active means well fitted activation curve with a large enough effect in the signal ratio; the % refers to the signal ratio; further: % of control where 0% means no effect). In a few lines: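 HepG2 ARE-bla reporter cells, 2,000/well; 5 h settle at 37 C/5% CO2; compound pin transfer (23 nL, DMSO); 16 h at 37 C; LiveBLAzer B/G FRET substrate, 2 h RT; fluorescence intensity read.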
Experiment [9] in a line: qHTS assay for small molecule activators of the p53 signaling pathway (AID 651743; active means well fitted activation curve with a large enough effect in the signal ratio, not every such curve was filed as active; the % refers to the signal ratio; further: series mostly up to about 92 µM; % of control where 0% means no effect). To be noted: HCT-116 p53RE-bla, beta-lactamase FRET ratio, 16 h; activation: stronger effect = higher value. In a few lines: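 Reporter: beta-lactamase driven by p53 response elements, stably integrated in HCT-116 cells. Cells seeded at 4,000/well, 5 h preincubation, compound (DMSO) 16 h at 37 C; B/G FRET substrate 2 h RT; fluorescence intensity read.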

A short description of experiment [10]: qHTS assay for small molecule activators of the nuclear factor-kappa B (NF-kB) signaling pathway (AID 651749; active means well fitted activation curve with a large enough effect in the signal ratio; the % refers to the signal ratio; further: series mostly up to about 77 µM; % of control where 0% means no effect). The note with it: NF-kB-bla ME-180 cells, beta-lactamase FRET ratio, 16 h; activation: stronger effect = higher value. The method in brief:
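NF-kB-bla ME-180 cells, 2,000/well; 23 nL compound or DMSO pinned; 16 hr, 37C/5% CO2; beta-lactamase FRET read-out.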

The nature of experiment [11]: qHTS assay for environmental chemicals that activate the Aryl hydrocarbon Receptor (AhR) signaling pathway (AID 651777). Further: % of control where 0% means no effect; nearly all actives have a fitted effect of over 15% in size. The note with it: 1A2-DRE human hepatoma cells, luciferase, 24 h; activation: stronger effect = higher value. The method in brief: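 Reporter gene assay: hepatoma cells with DRE/CYP1A2-luciferase, 24 hr compound incubation at 37 C, 5% CO2, luminescence after One-Glo (30 min, RT).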

Experiment [12] can be described thus: qHTS assay for small molecule agonists of the antioxidant response element (ARE) signaling pathway measured by Nrf2-dependant transcriptional activity (AID 720636; active means well fitted curve in the direction sought with a large enough effect in the repeat runs; an effect the other way counts as inactive or inconclusive;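 further: HepG2 cells with an ARE-driven luciferase reporter; % of control where 0% means no effect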). The method in brief:
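Nrf2-dependent transcription is measured in ARE-luc HepG2 cells: compound is applied for 16 hr at 37 C after a 6 hr attachment period, and luciferase activity is quantified by luminescence using ONE-Glo.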

Experiment [13] in a line: qHTS assay for small molecule agonists of the antioxidant response element (ARE) signaling pathway measured by Nrf2-dependant transcriptional activity - cell viability counter screen (AID 720653; active means well fitted curve in the direction sought with a large enough effect in the repeat runs; an effect the other way counts as inactive or inconclusive; further: on the % scale 0 is the no-effect control and ±100 the full control effect). To be noted: ARE-bla HepG2 viability, CellTiter-Glo ATP luminescence, 16 h; stronger effect = lower value. In a few lines:
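ARE-bla HepG2 cells treated with compounds for 16 h at 37C; this counter screen measures viability as intracellular ATP by CellTiter-Glo luminescence after 30 min at room temperature.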

Experiment [14] in a line: qHTS assay for cell viability of the p53RE-bla HCT-116 cell line (AID 743292). Further: on the % scale 0 is the no-effect control and ±100 the full control effect; nearly all actives have a fitted effect of over 55% in size. In a few lines:
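ATP-based luminescence, 16 h compound exposure at 37 C, p53RE-bla HCT-116 cells at 4,000/well.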

Experiment [15] deals with Nuclear receptor subfamily 1 group I member 2 (Rattus norvegicus) (UniProt Q9R1A7). Put plainly: qHTS assay for small molecule activators of the rat pregnane X receptor (rPXR) signaling pathway (AID 651751; call rule not given here; further: 0% is about no effect). The note with it: rPXR reporter cells, luciferase (One-Glo), 24 h.
Chain of Nuclear receptor subfamily 1 group I member 2 (Rattus norvegicus) (Q9R1A7 whole entry, looked up): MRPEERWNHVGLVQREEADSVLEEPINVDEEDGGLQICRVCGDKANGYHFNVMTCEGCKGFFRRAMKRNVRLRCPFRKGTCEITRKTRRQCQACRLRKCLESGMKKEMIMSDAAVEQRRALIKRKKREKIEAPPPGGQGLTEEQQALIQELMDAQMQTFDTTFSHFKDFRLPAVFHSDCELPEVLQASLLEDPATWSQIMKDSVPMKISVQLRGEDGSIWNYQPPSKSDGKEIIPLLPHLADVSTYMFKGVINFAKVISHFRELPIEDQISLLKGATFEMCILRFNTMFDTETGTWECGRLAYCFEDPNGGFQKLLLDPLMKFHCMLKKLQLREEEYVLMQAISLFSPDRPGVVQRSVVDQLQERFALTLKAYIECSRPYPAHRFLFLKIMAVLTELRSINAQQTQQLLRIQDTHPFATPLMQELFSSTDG
Experiment [16] addresses Estrogen receptor (Homo sapiens) (UniProt P03372). Put plainly: qHTS assay for small molecule antagonists of estrogen receptor alpha signaling (AID 588513; active means well fitted curve in the direction sought with a large enough effect in the signal ratio, with a control signal flat, not every such curve was filed as active; the % refers to the signal ratio; further: on the % scale 0 is the no-effect control and ±100 the full control effect). The method in brief: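 Beta-lactamase reporter, antagonist mode, HEK 293 GripTite cells; 0.5nM E2 stimulus, 18 h, 37 C; CCF4 dye 2 h RT; fluorescence. IC50 and efficacy from Hill fits, normalized to E2 and DMSO.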
Experiment [17] in a line: qHTS assay for small molecule activators of the human pregnane X receptor (PXR) signaling pathway (AID 720659; call rule not given here; further: 0% is about no effect).

Chain of Vitamin D3 receptor (Homo sapiens) (P11473 whole entry, looked up): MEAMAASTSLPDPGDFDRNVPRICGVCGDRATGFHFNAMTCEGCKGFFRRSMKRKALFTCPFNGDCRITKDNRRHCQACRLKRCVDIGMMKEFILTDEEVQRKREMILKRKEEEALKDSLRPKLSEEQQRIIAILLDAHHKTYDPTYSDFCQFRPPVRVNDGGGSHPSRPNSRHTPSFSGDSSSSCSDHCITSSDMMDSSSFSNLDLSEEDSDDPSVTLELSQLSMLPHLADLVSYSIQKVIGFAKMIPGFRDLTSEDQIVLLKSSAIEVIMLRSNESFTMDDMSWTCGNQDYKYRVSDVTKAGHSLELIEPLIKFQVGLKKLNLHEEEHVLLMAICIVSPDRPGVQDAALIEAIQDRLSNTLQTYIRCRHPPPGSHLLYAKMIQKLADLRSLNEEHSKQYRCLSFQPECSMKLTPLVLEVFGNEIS
Chain of Estrogen receptor (Homo sapiens) (P03372 whole entry, looked up): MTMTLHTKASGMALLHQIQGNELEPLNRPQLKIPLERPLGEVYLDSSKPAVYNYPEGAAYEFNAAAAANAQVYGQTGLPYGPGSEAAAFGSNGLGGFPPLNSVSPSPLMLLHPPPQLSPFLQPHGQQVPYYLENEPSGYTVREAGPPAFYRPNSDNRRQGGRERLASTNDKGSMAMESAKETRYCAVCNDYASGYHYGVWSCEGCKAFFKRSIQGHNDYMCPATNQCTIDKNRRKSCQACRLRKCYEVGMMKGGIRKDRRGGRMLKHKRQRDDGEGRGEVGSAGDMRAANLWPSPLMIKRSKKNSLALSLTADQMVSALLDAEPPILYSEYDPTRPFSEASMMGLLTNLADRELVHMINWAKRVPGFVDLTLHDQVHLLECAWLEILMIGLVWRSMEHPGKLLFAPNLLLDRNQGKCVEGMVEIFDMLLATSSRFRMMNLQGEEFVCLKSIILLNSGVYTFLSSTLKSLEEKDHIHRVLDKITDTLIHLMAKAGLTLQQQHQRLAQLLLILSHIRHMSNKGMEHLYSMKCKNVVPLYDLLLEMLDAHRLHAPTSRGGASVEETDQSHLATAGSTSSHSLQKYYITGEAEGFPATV
Chain of Thyroid hormone receptor beta (Homo sapiens) (P10828 whole entry, looked up): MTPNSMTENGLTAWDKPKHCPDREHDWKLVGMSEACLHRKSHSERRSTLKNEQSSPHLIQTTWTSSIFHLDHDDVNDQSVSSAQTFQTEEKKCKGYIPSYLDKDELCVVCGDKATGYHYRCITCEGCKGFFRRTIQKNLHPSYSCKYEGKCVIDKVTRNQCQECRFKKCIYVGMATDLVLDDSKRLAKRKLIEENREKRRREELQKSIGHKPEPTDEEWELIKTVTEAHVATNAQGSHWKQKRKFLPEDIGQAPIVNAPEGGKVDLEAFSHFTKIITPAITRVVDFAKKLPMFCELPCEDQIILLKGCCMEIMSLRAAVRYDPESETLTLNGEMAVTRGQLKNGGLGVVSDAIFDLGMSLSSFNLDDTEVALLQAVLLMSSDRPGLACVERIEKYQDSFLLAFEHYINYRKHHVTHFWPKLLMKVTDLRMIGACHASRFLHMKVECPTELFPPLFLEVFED
Chain of DNA dC->dU-editing enzyme APOBEC-3G (Homo sapiens) (Q9HC16 whole entry, looked up): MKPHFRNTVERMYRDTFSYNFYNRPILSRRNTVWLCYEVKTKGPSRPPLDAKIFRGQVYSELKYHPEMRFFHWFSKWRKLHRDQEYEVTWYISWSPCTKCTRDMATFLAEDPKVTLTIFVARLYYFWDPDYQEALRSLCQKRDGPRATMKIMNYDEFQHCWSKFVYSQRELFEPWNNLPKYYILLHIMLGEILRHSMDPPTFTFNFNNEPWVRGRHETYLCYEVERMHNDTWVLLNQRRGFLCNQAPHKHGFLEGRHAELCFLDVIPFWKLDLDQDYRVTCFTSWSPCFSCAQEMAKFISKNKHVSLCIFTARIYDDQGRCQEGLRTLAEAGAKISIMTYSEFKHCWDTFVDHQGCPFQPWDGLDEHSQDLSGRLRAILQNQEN

With `C=C[C@H]1CN2CCC1C[C@@H]2C(O)c1ccnc2ccccc12` (stereo partly specified), the compound was called inactive in experiment [1].

For `O=C1CC2OCC=C3CN4CC[C@]56c7ccccc7N1[C@H]5[C@H]2C3C[C@H]46` (stereo partly specified), the compound was classed as inactive in [1].

In the case of `CC(C)(C)C(=O)C(Oc1ccc(Cl)cc1)n1cncn1` (stereo unspecified), the Potency in experiment [2] was 39.8 µM (active). In addition, the call in experiment [3], in experiment [5] and in experiment [12] was inactive. The Potency result in experiment [4], in experiment [8] and in [14] was “inactive” in each case. In addition, the max response in [6] was 2.99% and 5.39%; in experiment [13], 5.28% (inactive) and -3.18% (inactive). The activity change % (negative = inhibition) in experiment [7] was -2.73% (inactive) and -13.2% (inactive). The activation in [9] is -0.546% (inactive) and 1.4% (inactive); in experiment [10] it was -2.3% (inactive) and -1.59% (inactive); in experiment [11], 6% (inactive).

As to `CC(C)Nc1nc(Cl)nc(NC(C)C)n1`, the Potency entry in experiment [2], in [4] and in [14] was “inactive” throughout. For the same compound, the compound was classed as inactive in experiment [3], in experiment [5] and in experiment [12]. The max response in experiment [6] was -10.2%; in experiment [13], -2.76% (inactive); in experiment [15], -1.62% (inactive). Moreover, the results for the activation in experiment [9] and in experiment [11] were -2.19% (inactive) and 0.683% (inactive), respectively.

Turning to `CCS(=O)CCSP(=O)(OC)OC` (stereo unspecified), the Potency entry in experiment [16], in experiment [2], in [8] and in [14] was “inactive” in each case. Also, the result in experiment [3], in experiment [5], in experiment [12] and in experiment [17] was inactive. Besides, the max response is -0.327% in [6], -6.55% (inactive) in [13] and -2.51% (inactive) in experiment [15]. Besides, the activity change % (negative = inhibition) in [7] is -3.19% (inactive). Besides, the activation is -0.772% (inactive) in [9] and -0.491% (inactive) in experiment [11].

Consider `CC(C)(C)[C@]1(O)C[C@@H]2OC(=O)C[C@@]23C(=O)O[C@@H]2OC(=O)[C@H](O)[C@]213`, for which, in [1], the outcome was inactive.

As for `CCC(=O)Nc1ccc(Cl)c(Cl)c1`, the max response is -13.9% in experiment [6], -7.64% (inactive) in experiment [13] and 6.65% (inactive) in [15]. For the same compound, the activation in experiment [9] is 4.6% (inactive); in experiment [11] it was 4.76% (inactive). Further, the outcome in [12] and in experiment [17] was inactive. In experiment [14], the Potency result was “inactive”.

As for `CC1CC[C@@]2(NC1)O[C@@H]1C[C@H]3C4CC=C5C[C@@H](O)CC[C@]5(C)C4CC[C@]3(C)[C@H]1[C@@H]2C` (stereo partly specified), in experiment [1], the compound was classed as inactive.

As to `C[C@]1(C(=O)O)CCC[C@]2(C)c3cc(O)ccc3CC[C@@H]12`, the outcome in experiment [1] was inactive.
